Laboratory results as given in PubChem BioAssay.
For part of these data: Measured potencies and affinities stand elsewhere. Calls of active or inactive are those of the source.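 The calls were made as follows, unless noted: active = fitted half-maximal concentration within the tested range, moderate curve steepness, significant signal drop, and little compound fluorescence or bead-linkage interference; inactive = the rest.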

What was measured:
[1] = target: Cell division control protein 42 homolog (Homo sapiens) (UniProt P60953); test: activated mutant Cdc42 GTP-binding inhibitors, dose response, biochemical, multiplex bead flow cytometry, Bodipy-FL-GTP (AID 1333;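 active = fitted half-maximal concentration within the tested dose range, moderate curve steepness, a statistically real signal drop, and little compound fluorescence or tag-binding interference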); settings: bead-based flow cytometry; series mostly up to 100 µM
[2] = target: Cell division control protein 42 homolog (Homo sapiens) (UniProt P60953); test: wildtype Cdc42 GTP-binding inhibitors, dose response, biochemical, multiplex bead flow cytometry, Bodipy-FL-GTP (AID 1334); settings: bead-based flow cytometry, Bodipy-FL-GTP binding to GST-Cdc42; at 100 µM (top of the series) unless noted
[3] = target: GTPase HRas (Homo sapiens) (UniProt P01112); test: inhibitors of GTP binding to wildtype Ras, dose response, biochemical, multiplex bead flow cytometry (AID 1335;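 active = fitted half-maximal concentration within 10 nM to 100 µM, steepness 0.5 to 2, significant signal drop, low assay interference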); settings: bead-based flow cytometry, Bodipy-GTP binding to GST-Ras; at 100 µM (top of the series) unless noted
[4] = system: Ras-related protein Rab-7a (dog), GTP binding; test: Rab7 GTP binding inhibitors, potency, dose response, biochemical, wildtype, multiplex bead flow cytometry (AID 1336; call rule not given here); settings: bead-based flow cytometry, fluorescent GTP binding to Rab7; series mostly up to 100 µM
[5] = target: Ras-related C3 botulinum toxin substrate 1 (Homo sapiens) (UniProt P63000); test: wildtype Rac1 GTP binding inhibitors, dose response, biochemical, multiplex bead flow cytometry (AID 1340;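 active = dose curve with midpoint inside tested range, moderate steepness, plateau gap beyond fit error, low compound glow and bead-link interference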); settings: GST-Rac1 beads, Bodipy-FL-GTP binding; at 100 µM (top of the series) unless noted
[6] = target: GTPase HRas (Homo sapiens) (UniProt P01112); test: activated Ras mutant GTP binding inhibitors, dose response, biochemical, multiplex bead flow cytometry (AID 1341;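 active = dose-response curve with midpoint inside the tested range, moderate steepness, significant amplitude and little compound fluorescence or bead-attachment interference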;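 also: GST-tagged constitutively activated Ras mutant immobilized on beads and multiplexed with other GTPases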); settings: bead-based flow cytometry, Bodipy-FL-GTP binding; series mostly up to 100 µM

Sequence of Cell division control protein 42 homolog (Homo sapiens) (P60953 whole entry, looked up): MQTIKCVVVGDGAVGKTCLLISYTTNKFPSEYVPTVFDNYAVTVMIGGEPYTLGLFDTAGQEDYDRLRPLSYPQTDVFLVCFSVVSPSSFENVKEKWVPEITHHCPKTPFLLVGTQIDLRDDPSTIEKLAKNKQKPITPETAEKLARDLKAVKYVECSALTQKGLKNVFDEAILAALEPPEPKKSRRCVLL
Sequence of GTPase HRas (Homo sapiens) (P01112 whole entry, looked up): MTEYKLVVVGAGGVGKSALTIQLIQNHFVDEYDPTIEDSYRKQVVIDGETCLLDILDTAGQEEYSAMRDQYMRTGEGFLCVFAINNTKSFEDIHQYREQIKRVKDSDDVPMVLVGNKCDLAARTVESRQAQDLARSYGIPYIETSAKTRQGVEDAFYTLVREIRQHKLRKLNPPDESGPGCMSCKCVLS

| Compound | outcome [1] | fluorescence, percent of control (lower = inhibition) [2] [%] | GTP binding, percent of control [3] | outcome [4] | GTP binding signal, raw median fluorescence (lower = inhibition) (MCF (arbitrary fluorescence units)) [5] | outcome [6] |
| --- | --- | --- | --- | --- | --- | --- |
| CCOc1ccc2nc(SCc3ccc(CC(=O)O)cc3)c(C#N)cc2c1 | inactive | 28.4 | 73.2% | inactive | 201 | inactive |
| O=C(O)c1cc(C(=O)O)cc(-c2ccc(/C=c3/sc4nc5ccccc5n4c3=O)o2)c1 | inactive | 30 | 72.3% | inactive | 185 | inactive |
| CCCCN1C(=O)/C(=C/C=C2\N(C)c3ccccc3C2(C)C)SC1=S | inactive | 128 | 134% | inactive | 235 | inactive |
| COc1ccc(CNc2nc3ccccc3n2Cc2ccc(C)cc2)cc1OC | inactive | 73 | 73.9% | inactive | 343 | inactive |
| O=C(CSc1nnc2c(n1)[nH]c1ccccc12)Nc1ccc(S(=O)(=O)Nc2ncccn2)cc1 | inactive | 33.3 | 72.8% | inactive | 148 | inactive |
| O=C(N/N=C/c1ccc([N+](=O)[O-])o1)c1cn(-c2ccccc2)nc1-c1ccc(Cl)cc1 | inactive | 31.7 | 77% | inactive | 207 | inactive |
| O=C1NC(=S)N/C1=C/c1cc([N+](=O)[O-])ccc1O | inactive | 60.7 | 157% [at 33.3 µM] | inactive | 185 [at 33.3 µM] | inactive |
| Cc1[nH]c2ccccc2c1/C=C/C(=O)c1ccccc1 | inactive | 68.9 | 81.7% | inactive | 216 | inactive |
| Cc1cccc(CCNc2ncccc2C(=O)O)c1 | inactive | 122 | 337% | inactive | 101 | inactive |
| COCCN(C(=S)Nc1cc(C)ccc1C)C(C)c1cccnc1 (stereo not given) | inactive | 52.6 | 63.7% | inactive | 212 | inactive |
| COc1cc(/C=N/Nc2nc(C)nc3c2cnn3-c2ccccc2)ccc1O | inactive | 87.1 | 128% | inactive | 241 | inactive |
| Cc1ccc(OCCSc2nc3ccccc3n2CC(=O)O)c(C)c1 | inactive | 55.9 | 85% | inactive | 29.2 | inactive |
| CCOC(=O)c1c(-c2ccc(C)cc2)csc1NC(=O)/C(C#N)=C/c1ccc(O)c(OC)c1 | inactive | 87.8 | 99.4% | inactive | 226 | inactive |
| O=C(c1cccnc1SCCc1ccccc1)N1CCOCC1 | inactive | 77.3 | 101% | inactive | 64.8 | inactive |
| NC(=O)N=Nc1c(O)[nH]c2c(Br)cc(Br)cc12 | inactive | 37.2 | 81.4% | inactive | 213 | inactive |
| Cc1ccc(Nc2ncccc2C(=O)O)cc1 | inactive | 58.7 | 85.1% | inactive | 31.3 | inactive |
| Oc1ccc(/C=N/NC(=S)N/N=C/c2ccc(O)cc2)cc1 | inactive | 45 | 88.4% | inactive | 177 | inactive |
| NC(=O)c1c(NC(=O)c2cnccn2)sc2c1CCCC2 | inactive | 94.1 | 134% | inactive | 217 | inactive |
| COc1ccc(/C=C2\SC(=S)N(CCCC(=O)NNC(=O)c3ccccc3O)C2=O)cc1 | inactive | 32.8 | 73.5% | inactive | 203 | inactive |
| Cn1c(=O)c2cc(S(=O)(=O)NCCC(=O)NCc3ccccc3Cl)ccc2n(C)c1=O | inactive | 64 | 109% | inactive | 122 | inactive |

| Compound | outcome [1] | fluorescence, percent of control (lower = inhibition) [2] [%] | GTP binding, percent of control [3] | outcome [4] | GTP binding signal, raw median fluorescence (lower = inhibition) (MCF (arbitrary fluorescence units)) [5] | outcome [6] |
| --- | --- | --- | --- | --- | --- | --- |
| C=CCNc1nc(=S)[nH]c2cc(OC)c(OC)cc12 | inactive | 31.2 | 69.1% | inactive | 148 | inactive |
| COc1cc(/C=C2/SC(=Nc3ccc(O)cc3)NC2=O)cc(OC)c1O | inactive | 39.8 | 84.1% | inactive | 231 | inactive |
| Cc1ccc(-n2c(=O)cc(N3CCN(C(=O)c4ccco4)CC3)[nH]c2=O)cc1 | inactive | 36.6 | 81.3% | inactive | 286 | inactive |
| C=C(C)COc1ccc(-c2n[nH]c(C)c2-c2ccc(Br)cc2)c(O)c1 | inactive | 32.9 | 78.5% | inactive | 265 | inactive |
| CC(C)(C)NC(=O)c1ccc2nsnc2c1 | inactive | 52.7 | 66.2% | inactive | 213 | inactive |
| Cc1ccccc1OCCn1cc(C(=O)O)c2cccc(C)c21 | inactive | 53.7 | 200% | inactive | 53.4 | inactive |
| N#C/C(=C\c1ccncc1)c1nc2ccccc2[nH]1 | inactive | 31 | 81.6% | inactive | 273 | inactive |
| COc1ccc2[nH]c3nc(SCC(=O)Nc4ccc5c(c4)OCO5)nnc3c2c1 | inactive | 70.4 | 150% | inactive | 164 | inactive |
| CC(C)(C)C(=O)OCC1OC(n2cnc(C(N)=O)n2)C(O)C1O (stereo not given) | inactive | 35.8 | 81.6% | inactive | 266 | inactive |
| COc1cccc(Nc2c(F)c(F)c(F)c(F)c2C(=O)O)c1 | inactive | 53.4 | 60.7% | inactive | 0 | inactive |
| CC(=O)OC(C(=O)NC1CCCCC1)c1ccc(Cl)c(Cl)c1 (stereo not given) | inactive | 39.6 | 88.7% | inactive | 310 | inactive |
| COc1ccc(-c2c(C)[nH]n3c(=O)c(Cc4ccccc4)c(C)nc23)cc1 | inactive | 33.9 | 79% | inactive | 217 | inactive |
| CS(=O)(=O)Nc1ccc(Br)cc1C(=O)c1ccccc1 | inactive | 46.4 | 59% | inactive | 205 | inactive |
| O=C(NC1CC2CCCC(C1)N2C(=O)Nc1ccc(Cl)c(C(F)(F)F)c1)C1CC1 (stereo not given) | inactive | 94.3 | 162% | inactive | 185 | inactive |
| Cc1cccn2c(=O)c(/C=C3\SC(=S)N(CC(C)C)C3=O)c(NCCCOC(C)C)nc12 | inactive | 58.1 | 191% | inactive | 209 | inactive |
| Cc1ccc(-c2csc3nc4c5ccccc5c(NCCCN(C)C)nn4c(=O)c23)cc1 | inactive | 61.7 | 96.5% | inactive | 192 | inactive |
| O=C(O)c1cn(CCOc2ccc(Cl)cc2)c2ccccc12 | inactive | 59.9 | 83.2% | inactive | 36.5 | inactive |
| O=c1n(Cc2ccc(Cl)cc2)c2sc3c(c2c2ncnn12)CCCC3 | inactive | 78.9 | 126% | inactive | 146 | inactive |
| CCN1C(=O)/C(=C/C=C2/Sc3ccc4ccccc4c3N2CCO)SC1=S | inactive | 27.6 | 59.2% | inactive | 179 | inactive |
| COCCNc1nc(=S)[nH]c2cc(OC)c(OC)cc12 | inactive | 35.9 | 43.7% | inactive | 103 | inactive |

| Compound | outcome [1] | fluorescence, percent of control (lower = inhibition) [2] [%] | GTP binding, percent of control [3] | outcome [4] | GTP binding signal, raw median fluorescence (lower = inhibition) (MCF (arbitrary fluorescence units)) [5] | outcome [6] |
| --- | --- | --- | --- | --- | --- | --- |
| O=C(O)c1ccccc1C(=O)OCc1ccccc1 | inactive | 105 | 365% | inactive | 408 | inactive |
| COc1ccccc1Nc1nc(-c2c(C)nc3ncccn23)cs1 | inactive | 26.5 | 57.6% | inactive | 117 | inactive |
| COCCNC(=O)c1cnn2c(C(F)F)cc(-c3ccccc3)nc12 | inactive | 40 | 85.2% | inactive | 204 | inactive |
| Cn1c(=O)c2c(nc(N3CCc4ccccc4C3)n2C)n(C)c1=O | inactive | 36.7 | 76.9% | inactive | 193 | inactive |
| CO/N=C/NC(=O)NOCc1ncc(C(F)(F)F)cc1Cl | inactive | 38.1 | 86.2% | inactive | 295 | inactive |
| Cc1nn(-c2ccc(F)cc2)c(Cl)c1/C=C(\CC(=O)O)c1nc2ccccc2s1 | inactive | 77.1 | 127% | inactive | 160 | inactive |
| O=C(O)c1ccccc1SCc1ccc2c(c1)OCO2 | inactive | 71 | 79.2% | inactive | 0 | inactive |
| Cc1ccc(CN2CC34C=CC(C)(O3)C(C(=O)O)C4C2=O)cc1 (stereo not given) | inactive | 60.3 | 87.8% | inactive | 33.4 | inactive |
| CCOc1nnc(C)c2c(C)n(-c3ccc(Cl)cc3)nc12 | inactive | 52.2 | 66.3% | inactive | 197 | inactive |
| Nc1c(S(=O)(=O)c2ccccc2)c2nc3ccccc3nc2n1C1CC1 | inactive | 33.3 | 80% | inactive | 196 | inactive |
| O=S1(=O)N=C(N(CCO)/N=C/c2ccccc2)c2ccccc21 | inactive | 31.3 | 63.2% | inactive | 139 | inactive |
| N#CCc1c(C#N)c(N)nc(N2CCN(C=O)CC2)c1C#N | inactive | 33.7 | 75.4% | inactive | 170 | inactive |
| COc1ccc(Cn2c(O)c(/C=N/NC(=O)c3cccnc3)c3ccccc3c2=O)cc1 | inactive | 17.2 | 68.9% | inactive | 63.7 | inactive |
| CCOCCCNc1nc(=S)[nH]c2cc(OC)c(OC)cc12 | inactive | 60.4 | 99.7% | inactive | 111 | inactive |
| CC1=C(C(=O)Nc2ccccc2)C(c2ccc(Cl)cc2)n2c(s/c(=C/c3cccc(OCC(=O)O)c3)c2=O)=N1 (stereo not given) | inactive | 26.5 | 75.3% | inactive | 176 | inactive |
| O=C(O)CCN1C(=O)/C(=C\c2ccc(-c3nc4ccccc4s3)o2)SC1=S | inactive | 54.9 | 63.4% | inactive | 88.8 | inactive |
| O=C(N/N=C/c1ccc2nccnc2c1)c1cccc([N+](=O)[O-])c1 | inactive | 42.7 | 86.9% | inactive | 203 | inactive |
| COc1ccc(CCNc2nc(=S)[nH]c3cc(OC)c(OC)cc23)cc1OC | inactive | 25.9 | 57.9% | inactive | 111 | inactive |
| CCCCn1c(O)c(N=NC(=O)c2ccccc2NS(=O)(=O)c2cccs2)c2ccccc21 | inactive | 37.3 | 87.8% | inactive | 280 | inactive |
| CCc1ccc(Sc2cc(C(=O)O)c3ccccc3n2)cc1 | inactive | 57.8 | 86% | inactive | 31 | inactive |
